# Measurements from PubChem BioAssay AID686979 (National Center for Advancing Translational Sciences (NCATS), 2013).
# Out of some 420,000 compounds screened, about 50,000 (12%) were called active. Where a call stands in place of a potency, no number is given. Inconclusive results (about 26%) are left out. For the sample, actives were picked, then their nearest neighbours and some compounds at random. A number with no mark means an inactive call. Calls come from the whole dose curve; as a rule, active = well fitted inhibition curve with a large enough effect; inconclusive = small, poorly fitted or top-dose-only effect; inactive = flat fitted curve, though single readings scatter.
# Experiment: qHTS for Inhibitors of human tyrosyl-DNA phosphodiesterase 1 (TDP1): qHTS in cells in presence of CPT; note: nearly all actives have a fitted effect of over 55% in size
# Details: chicken DT40 Tdp1-/-;hTDP1 cells + 20 nM CPT, ATP luminescence, 48 h; series mostly up to 46.2 µM
# Outline: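 Cell growth measured by CellTiter-Glo luminescence after a minimum 48 h, 37 C compound exposure with 20 nM CPT in Tdp1-knockout DT40 cells stably expressing hTDP1, seeded 400/well; qHTS titration format.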
# Potency is the fitted concentration of half-maximal effect.
Compound,Potency,"activity change, negative = growth inhibition"
Cc1ccc(S(=O)(=O)NCCC(=O)NCc2ccc(Cl)cc2)cc1C,inactive,
CCN(CC)c1ccc2oc(=O)c(C)nc2c1,5.17 µM (active),
CC1CCCCN1CC(=O)NCc1ccc2c(c1)OCO2 (stereo not drawn),inactive,
CCOc1ccc(Br)cc1S(=O)(=O)Nc1ccc(S(=O)(=O)Nc2cc(C)on2)cc1,inactive,
Nc1ccc2c(c1)C(O)c1ccc(Cl)cc1-2 (stereo not drawn),inactive,
Fc1ccc(CNc2nc3ccccc3n3nnnc23)cc1,inactive,
CC1(C)Oc2ccc3ccc(=O)oc3c2/C(=N/O)C1=O,inactive,
Cc1cc(=O)[nH]c(N/N=C/c2ccc3c(c2)OCCO3)n1,inactive,
CCCCCCCC/C=C\CCCCCCCC(=O)OC[C@H](CO)OC(C)=O,,0.476% [at 4.12 µM]
CC1CCN(S(=O)(=O)c2ccc3ncn(CC(=O)N(C)C4CCCCC4)c(=O)c3c2)CC1,inactive,
CCc1cccc(CC)c1NC(=S)NCc1ccc2[nH]c(C)cc2c1,23.1 µM (active),
COc1ccc(CNC(=O)C(=O)N2CCC3(CC2)OCCN3S(=O)(=O)c2ccc(C)cc2)cc1,inactive,
CS(=O)(=O)Nc1cccc(C2=NN(S(=O)(=O)c3ccccc3)C(c3cccs3)C2)c1 (stereo not drawn),inactive,
CC1CC(NC(=O)/C(C#N)=C/c2ccc[nH]2)CC(C)(C)C1 (stereo not drawn),0.0184 µM (active),
COc1ccc2oc(N)nc2c1,inactive,
COc1ccc(CCNC(=O)COC(=O)c2ncc(Cl)c(Cl)c2Cl)cc1OC,inactive,
O=[N+]([O-])c1ccc(S(=O)(=O)N2CCN(c3nc(-c4ccccc4)nc4ccccc34)CC2)cc1,inactive,
NC(=O)c1cc(S(=O)(=O)NCCCc2ccco2)cs1,inactive,
COc1cccc(NC(=O)c2ccc(Cn3cc([N+](=O)[O-])cn3)o2)c1,inactive,
CN(CC(O)COc1ccc(S(=O)(=O)N2CCOCC2)cc1Cl)C1CCCCC1 (stereo not drawn),inactive,
CCn1c(Cc2cccs2)nnc1SCC(=O)c1ccc(C)cc1,11.2 µM (active),

Compound,Potency,"activity change, negative = growth inhibition"
Cc1ccccc1Nc1nc(N)nc(CSc2nnc3ccccn23)n1,inactive,
C=CCNC(=S)N1CCN(CCN=Cc2c(C)[nH]n(-c3ccc([N+](=O)[O-])cc3)c2=O)CC1,inactive,
CCOC(=O)C1(CCOc2ccccc2)CCN(Cc2ccc(C#CCCO)cc2)CC1,18.4 µM (active),
CCOCCCNC(=O)c1cc2c(=O)n3ccccc3nc2s1,inactive,
CCOC(=O)CC1C(=O)NCCN1C(=O)COc1ccc(Br)cc1C (stereo not drawn),inactive,
CN(C)C(=O)[C@@H]1C[C@@H](Sc2nc3ccccc3[nH]2)CN1Cc1ccc(Cl)cc1,,0.0416% [at 9.04 µM]
COCCNc1ncnc2c1nc1n2CCCC1,inactive,
COc1cc2c(cc1NC(=O)CN1CCN(S(=O)(=O)c3ccc(F)cc3)CC1)oc1ccccc12,inactive,
O=C(Oc1ccc([N+](=O)[O-])cc1)c1ccc2ccccc2n1,inactive,
COc1cc(Cl)c(C)cc1NC(=O)CN1CCCCCC1,inactive,
O=C(NCc1ccccn1)c1c(O)c2c([nH]c1=O)CCCC2,inactive,
Cc1ccc(C)c(S(=O)(=O)N2CC(=O)Nc3ccccc32)c1,inactive,
O=C(O)c1cc(Cl)c(Cl)cc1C(=O)Nc1cccc2ncccc12,inactive,
Nn1c(Cc2cccc3ccccc23)nnc1SCC(=O)N1CC(=O)Nc2ccccc21,inactive,
COc1ccc(-c2ccc(CCC(=O)O)n2-c2ccc(O)cc2)cc1,inactive,
CCOC(=O)C1CCCN(C(=O)CSc2nnc3nc(C)cc(C)n23)C1 (stereo not drawn),25.9 µM (active),
Cc1ccc(NS(=O)(=O)c2ccc3c(c2)CC(=O)N3)cc1Cl,inactive,
O=C(c1ccc(CN2CCOCC2)cc1)N1CCN(c2ccccc2F)CC1,inactive,
COc1ccc(OC)c(CNC(=O)C2CCCN(c3nc4ccccc4o3)C2)c1 (stereo not drawn),inactive,
CC(C)Sc1nc(N)nc2c1ncn2C1OC(CO)C(O)C1O (stereo not drawn),inactive,
Cc1ccc(C(=O)NCC(=O)OCC(=O)NC2CCCCCCC2)cc1,inactive,

Compound,Potency,"activity change, negative = growth inhibition"
O=C1CCN(C(=S)NCCc2ccccc2)CC1,inactive,
CC(=O)Nc1ccc(S(=O)(=O)N(C)c2nc3ccccc3nc2Cl)cc1,inactive,
CCOc1ccc(C(=O)COC(=O)c2ccc(-n3cnnn3)cc2)cc1,inactive,
Cc1cccc(N(C)C(=O)CS(=O)(=O)c2cccc3nsnc23)c1,inactive,
Cc1nn2c(=O)cc(COC(=O)c3cccc(NC(=O)COc4ccccc4Cl)c3)nc2s1,inactive,
Cc1ccccc1C(=O)NC(=S)Nc1ccc(N2CCN(C(=O)c3ccccc3)CC2)cc1,10.3 µM (active),
CCOc1ccc(C(=O)N2CCN(CCc3ccccn3)CC2)cc1,inactive,
COc1cccc(-c2nn(C)c3sc(C(=O)N4CCN(c5ccccc5)CC4)cc23)c1,23.1 µM (active),
C#CCCOC(=O)N1C2=NC(C(=O)OC)=C(C(=O)OC)[C@@H]3N(C)c4ccc(OC)cc4[C@]23C[C@H]1C(=O)OC,inactive,
CCC(C)N(C(=O)CSc1nnnn1-c1ccccc1OC)C1CCS(=O)(=O)C1 (stereo not drawn),inactive,
O=C(O)c1cc(S(=O)(=O)N(Cc2ccccc2)c2ccccc2)ccc1Cl,inactive,
N#CCCN(C(=S)Nc1ccc(Cl)c(Cl)c1)C1CCCCC1,inactive,
OCCN1CCN(CCO)C1=S,inactive,
CC1CC(C)CN(CCOc2cccc3ccccc23)C1 (stereo not drawn),inactive,
NS(=O)(=O)c1ccc(NC(=O)COc2ccc(S(=O)(=O)NC3CCCCC3)cc2)cc1,inactive,
CC1=C(C(=O)OC2CCCCC2)C(c2cccnc2)n2ncnc2N1 (stereo not drawn),14.6 µM (active),
C[C@]12CCC(=O)C=C1C=CC1C2CC[C@@]2(C)C1CC[C@@]21CCC(=O)O1 (stereo partly drawn),20.6 µM (active),
CC1CN(CC(=O)NC(C)c2ccccc2)CC(C)O1 (stereo not drawn),inactive,
COC(=O)c1cc(CNC(=O)CC(C)c2ccccc2)ccc1OC (stereo not drawn),inactive,
CN(C)S(=O)(=O)c1cccc(NC(=O)COC(=O)C2(c3ccccc3F)CCCC2)c1,18.4 µM (active),
C[C@@H]1CN([C@H](C)CO)S(=O)(=O)c2ccc(C#C[C@@H](C)O)cc2O[C@@H]1CN(C)Cc1ccc(-c2ccccc2)cc1,11.6 µM (active),
